GPR151 activ = activators of human GPR151, primary screen, cell-based, PathHunter beta-arrestin, luminescence. G-protein coupled receptor 151 (Homo sapiens), Q8TDV0. PathHunter beta-arrestin GPR151 cells. activation, % at 11.2 µM. actives 1% (n = 650,000). AID 1508602, 2020; in the data active means activation above about 4.9%;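 further: 0% = median of compound wells and 100% = cells with positive control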
MITF inh = MITF inhibitors, primary screen, biochemical, AlphaScreen, human | AID 1259374, 2018 | actives 0.91% (n = 650,000) | inhibition, % at 2.6 µM | AlphaScreen MITF homodimerization, bead proximity signal; in the data active means inhibition above about 50%;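 further: 0% = vehicle wells with protein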
Target sequence (O75030 whole entry, looked up): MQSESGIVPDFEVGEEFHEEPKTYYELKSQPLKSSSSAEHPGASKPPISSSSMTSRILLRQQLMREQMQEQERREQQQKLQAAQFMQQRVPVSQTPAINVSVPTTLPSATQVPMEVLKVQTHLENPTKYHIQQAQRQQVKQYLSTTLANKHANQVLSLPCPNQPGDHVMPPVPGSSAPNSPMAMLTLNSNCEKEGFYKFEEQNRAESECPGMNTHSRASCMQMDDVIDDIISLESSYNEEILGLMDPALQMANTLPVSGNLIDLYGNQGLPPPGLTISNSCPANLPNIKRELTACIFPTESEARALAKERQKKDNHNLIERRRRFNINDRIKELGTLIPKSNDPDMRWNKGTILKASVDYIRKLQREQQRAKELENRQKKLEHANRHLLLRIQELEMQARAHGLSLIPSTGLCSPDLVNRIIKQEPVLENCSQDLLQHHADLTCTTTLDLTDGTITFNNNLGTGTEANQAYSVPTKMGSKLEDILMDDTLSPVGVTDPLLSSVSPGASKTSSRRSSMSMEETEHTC
FBW7 activator = FBW7 E3 ligase activators, primary screen, biochemical, AlphaScreen, human | F-box/WD repeat-containing protein 7 (Homo sapiens), Q969H0 | AlphaScreen FBW7–phospho-cyclin E peptide binding, activator screen | normalized activity (activation), % at 26.1 µM | actives 0.13% (n = 650,000) | AID 1259310, 2017; in the data active means normalized activity above about 1.9%;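 further: purified mutant Fbw7 with reduced substrate affinity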
TEAD-YAP block = TEAD-YAP interaction inhibition, primary screen, TEAD-YAP interaction inhibitor project, luminescence, HEK-TIYL cells; inhibition, % at 9.12 µM; TEAD-Gal4/YAP UAS-luciferase luminescence; actives 1.4% (n = 640,000); AID 1259422, 2018; in the data active means inhibition above about 32%;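 further: 0% = median of test compound wells and 100% = reference inhibitor wells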
Starred values were filed as active, the others as inactive; ! = not active in a repeat. Only some compounds are listed: those with a hit (about 3.5% of all), similar ones and a draw of the others.

SMILES	GPR151 activ	MITF inh	FBW7 activator	TEAD-YAP block
COc1ccc(C[C@@H](N)c2nc3ccc(-c4cn[nH]c4)cc3c(=O)[nH]2)cc1	0	24	0	53*
CCOc1cccc(/C=C2\NC(=S)N(C)C2=O)c1O	-2	-13	2.4*	-33
COc1cccc(C2Nc3ccc(C(=O)O)cc3C3C=CCC32)c1 (stereo not given)	0	65*	-2	6
CCOc1ccc(C(=O)n2nc(N)c3cc4cc(OC)ccc4nc32)cc1	2	15	0	38*
COc1ccc(C2=CC(c3cccc(C)c3)n3ncnc3N2)cc1 (stereo not given)	0	1	0	46*
Cc1ccc2nc(SCC(=O)Nc3c[nH]c(=O)[nH]c3=O)c(C#N)cc2c1	-1	15	0	-3
Cc1cc(OC(=O)c2ccc(Cl)cc2)c([N+](=O)[O-])c(=O)[nH]1	4	12	0	-5
O=C(N/N=C/c1cc([N+](=O)[O-])ccc1O)c1cccnc1	-3	99*	-2	16
Oc1cccc(/C=N/NC(=S)Nc2cccnc2)c1O	-2	112*	-1	40*
COc1ccc(C2(O)CSC3=C(C#N)C(c4ccc(F)cc4)CC(=O)N32)cc1OC (stereo not given)	0	6	0	-4
COc1ccc(-c2coc3cc(O)ccc3c2=O)cc1	-3	25	0	53*!
CCOC(=O)C1=C(CN2CCC(C(N)=O)CC2)NC(=O)NC1c1cccs1 (stereo not given)	-1	-9	2.6*	-1
O=C(N/N=C/c1ccc(O)cc1O)c1ccc(I)cc1	3	29	0	46*
CC1=C(C(=O)OC2CCCC2)C(c2coc3ccccc3c2=O)C2=C(CC(c3cccs3)CC2=O)N1 (stereo not given)	1	8	1	-1
CN(C)CCN(C(=O)c1c(F)cccc1F)c1nc2ccccc2s1	-1	6	0	-13
Nc1nc2ccc(Oc3ccc4nc(N)sc4c3)cc2s1	1	16	0	33*
CN1CCN(C(=O)/C=C/c2ccc(F)cc2)CC1	-1	-2	0	-9
Cc1ccc(/C=N/NC(=O)c2cc(Br)ccc2OC(C)C)o1	-2	-17	0	46*
COc1cccc(C2C(C#N)=C(N)N(N(C)C)C3=C2C(=O)CC(c2ccccc2)C3)c1OC (stereo not given)	-2	21	0	55*
CCOC(=O)C1=C(N)N(c2ccc(C)cc2)C2=C(C(=O)CC(C)(C)C2)C1c1ccc(OC)cc1 (stereo not given)	2	8	0	13
Cc1cc(=O)[nH]c(SCC(=O)Nc2ccccc2C(C)C)n1	-1	1	0	-1
COCCNC(=O)/C(C#N)=C/c1cc(C)n(-c2ccccc2)c1C	0	1	0	65*
C=C1c2ccc(C)cc2NC(=O)N1CC	0	-17	0	7
COc1cc(C(=O)Nc2cc3cc([N+](=O)[O-])ccc3oc2=O)cc(OC)c1OC	0	12	0	-8
c1ccc2c(Nc3nc4ncnc(Nc5ccc(N6CCOCC6)cc5)c4[nH]3)nccc2c1	0	45	0	40*
SMILES	GPR151 activ	MITF inh	FBW7 activator	TEAD-YAP block
COc1ccc(/C=C/C2=NC(=C\c3ccc(Cl)c(Cl)c3)/C(=O)O2)cc1	0	-2	0	2
COC(=O)c1nc(N)n(-c2nc(-c3ccc(OC)cc3)cc(C(F)(F)F)n2)n1	-1	4	0	9
COc1ccc(OCC(=O)Nc2ccc(-c3cc4ccccc4oc3=O)cc2)cc1	0	-8	0	43*
Nc1c(C(=O)Nc2ccc(Cl)cn2)sc2nc3c(cc12)CCC3	4	12	0	94*
COc1ccc(N/N=C(\C#N)C(=N)N2CCCCCC2)cc1	-1	11	0	-69
O=C(N1CCOCC1)N1CCCC(c2ncncc2-c2ccncc2)C1 (stereo not given)	0	16	2.2*	11
Clc1ccc(Nc2nccn3c(-c4ccoc4)cnc23)cc1	-3	12	-1	40*
Cc1nc2c(C(=O)NC3CC3)cnn2c(C)c1Cc1cccc(Cl)c1	-1	4	0	11
COc1ccc(/C(C)=N/Nc2nncc3ccccc23)cc1	-1	-6	0	33*
Cc1csc(-c2cnn3c(N4CCN(C)CC4)ccnc23)c1	-1	-13	0	32*
O=c1c2ccccc2c(-c2ccc(Br)cc2)nn1-c1ccccc1	-1	6	0	10
COCCNc1ncnc2ccccc12	1	0	0	16
Oc1ccccc1CNC1CCN(Cc2ccccc2)CC1	2	2	0	18
Cc1ccccc1-c1nnc(SCC(=O)N2CCOCC2)o1	0	13	0	-53
CCS(=O)(=O)C1=NN2C(=N)/C(=C\c3ccc(Br)o3)C(=O)N=C2S1	0	78*	-1	0
COc1ccc(OC)c(/C=C2\SC(=Nc3ccc(O)cc3)NC2=O)c1	1	5	0	54*
Nc1ncnc(N/N=C/c2ccccc2)c1[N+](=O)[O-]	1	9	0	6
Cn1c(-c2ccccc2)c(/C=C(\C#N)c2nn(CCO)c(N)c2C#N)c2ccccc21	0	-8	0	50*
COc1ccc(NC(=O)COC(=O)c2cc(=O)c3ccccc3o2)cc1Cl	0	0	0	13
Cc1ncc(CO)c(/C=N/NC(=O)c2cc3c(s2)CCCC3)c1O	-1	29	-1	40*
COc1ccc(-c2cn3ccccc3n2)cc1F	-8	9	0	55*
CC(=O)c1cccc(NC(=O)C2CCN(C(=O)Cc3ccccc3)CC2)c1	0	7	0	6
COc1ccc([C@@H]2CCN(C(=O)c3cncnc3)C[C@H]2O)cc1	-1	2	0	-2
CCOc1ccc(NC(=O)CSc2cn(CCNC(=O)c3cccs3)c3ccccc23)cc1	-2	-1	0	-3
COC(=O)C1=C(C)N(c2ccc(Cl)c(Cl)c2)C(=O)C1	1	-14	0	36*
CC(C)n1cnc2c(NCc3ccccc3)nc(-c3ccc(N4CCOCC4)nc3)nc21	-2	3	0	5
O=Cc1ccccc1Nc1cc(NC(=O)Cc2ccc3c(c2)OCO3)ncc1Cl	-1	14	0	57*
COc1cc(/C=C(\C#N)c2ccc([N+](=O)[O-])cc2)ccc1O	1	-14	0	5
COc1ccc2cc(Br)ccc2c1CC(=O)Nc1nc(C)cs1	-1	4	0	38*
